Among the test systems are HCT-15 colon; HT29 colon; SNB-75 CNS; SNB-19 CNS; U251 CNS; PC-3 prostate; SK-MEL-5 melanoma; UACC-62 melanoma; LOX IMVI melanoma; SK-MEL-28 melanoma; SK-MEL-2 melanoma; EKVX NSCLC; SN12C renal; UO-31 renal; TK-10 renal; ACHN renal; CAKI-1 renal; CCRF-CEM leukemia; MOLT-4 leukemia; A498 renal.
Common to all, as to assay: NCI-60 one-dose screen, 48 h (100 = growth as untreated, 0 = no growth, -100 = all killed)
Holding throughout (details): 10 µM unless noted

About 83,000 compounds went through this panel and 20% of them were active in at least one assay; those are over-represented in the sample as a whole.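 Treatment: one concentration, 48 hours, 96-well format. Scoring: percent growth, with anything below 10 considered active.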 A number with no mark means an inactive call. Calls of active or inactive are those of the source.

Take `COc1ccc(OC2=CC(=O)c3ccc(C)nc3C2=O)cc1`: the growth was 76.1% in the test on HCT-15 colon; 102% in the test with HT29 colon; 53.4% with SNB-75 CNS; 87.7% with SNB-19 CNS; 96.4% with U251 CNS; 85.2% with PC-3 prostate. Also, the growth is 83.5% in the test on SK-MEL-5 melanoma; 83.6% in the test on UACC-62 melanoma; 75.6% in the test on LOX IMVI melanoma; 93.5% in the test with SK-MEL-28 melanoma; 99.5% in the test on SK-MEL-2 melanoma; 96.5% with EKVX NSCLC. For the same compound, the growth is 88.3% in the test with SN12C renal; 92.3% in the test with UO-31 renal; 112% in the test with TK-10 renal; 51.4% in the test on ACHN renal; 82.5% with CAKI-1 renal; 18.5% in the test with CCRF-CEM leukemia. In addition, in the test on MOLT-4 leukemia, the growth is 66.5%.
As to `COc1ccc(/C=C(\C#N)c2cc3ccccc3n2C)cc1`, the growth with HCT-15 colon was 23.9%; in the test on HT29 colon, 9.49% (active); in the test with SNB-75 CNS, 1.11% (active); in the test on SNB-19 CNS, 32.8%; with U251 CNS it was 15.9%; in the test with PC-3 prostate it was 38.8%. Besides, the growth with SK-MEL-5 melanoma was 23.2%; with UACC-62 melanoma, 38.3%; with LOX IMVI melanoma, 39.4%; in the test on SK-MEL-28 melanoma, 62.1%; in the test on SK-MEL-2 melanoma, 67%; in the test with EKVX NSCLC, 39.1%. Besides, the growth with SN12C renal is 44.7%; in the test on UO-31 renal, 48.5%; in the test on ACHN renal it was 45.5%; in the test with CAKI-1 renal, 33.5%; in the test on A498 renal, -12.9% (active); with CCRF-CEM leukemia, 18.3%. Moreover, the growth in the test on MOLT-4 leukemia was 17.4%.
For the compound `Cc1c(C(=O)Nc2nc(-c3ccccc3)cs2)nnn1-c1cccc2ccccc12`, the growth with HCT-15 colon was 57.9% [50 µM]; in the test on HT29 colon it was 64.3% [50 µM]; in the test on SNB-75 CNS it was 80.6% [50 µM]; in the test with SNB-19 CNS it was 72.3% [50 µM]; in the test on U251 CNS, 72.7% [50 µM]; in the test on PC-3 prostate, 53.8% [50 µM]. Further, the growth is -2.94% [50 µM] (active) with SK-MEL-5 melanoma; 49.2% [50 µM] in the test with UACC-62 melanoma; 43.4% [50 µM] with LOX IMVI melanoma; 69.9% [50 µM] in the test on SK-MEL-28 melanoma; 48.2% [50 µM] in the test with SK-MEL-2 melanoma; 39.3% [50 µM] in the test with EKVX NSCLC. Moreover, the growth is 67.9% [50 µM] with SN12C renal; 49.7% [50 µM] in the test with UO-31 renal; 58.1% [50 µM] with ACHN renal; 35.8% [50 µM] in the test on CAKI-1 renal; 58.5% [50 µM] with A498 renal; 47.2% [50 µM] with CCRF-CEM leukemia. The growth in the test on MOLT-4 leukemia was 30.4% [50 µM].
On to `CCCCc1ccc(NC(=O)C(F)(F)F)cc1`, for which the growth in the test with HCT-15 colon is 105%; in the test with HT29 colon it was 99.8%; in the test with SNB-75 CNS, 102%; in the test with SNB-19 CNS, 106%; in the test on U251 CNS, 97.4%; in the test on PC-3 prostate it was 101%. Moreover, the growth in the test on SK-MEL-5 melanoma was 106%; in the test on UACC-62 melanoma it was 99.9%; in the test with LOX IMVI melanoma, 95.5%; in the test with SK-MEL-28 melanoma it was 112%; with SK-MEL-2 melanoma, 99%; with EKVX NSCLC it was 120%. For the same compound, the growth in the test on SN12C renal was 98.3%; in the test with UO-31 renal it was 83.8%; in the test on ACHN renal, 102%; in the test with CAKI-1 renal, 105%; in the test on A498 renal, 84.1%; in the test with MOLT-4 leukemia it was 74.9%.
Regarding `COc1cc(/C=C/c2cc(/C=C/c3ccc(O)c(OC)c3)n(-c3ccccc3)n2)ccc1O`, the growth in the test on HCT-15 colon was -3.38% (active); in the test on HT29 colon, -52.4% (active); in the test with SNB-75 CNS, -53.2% (active); in the test with SNB-19 CNS it was 1.18% (active); with U251 CNS, 1.47% (active); in the test with PC-3 prostate, -33.1% (active). Moreover, the growth was -86.5% (active) in the test on SK-MEL-5 melanoma; -84.4% (active) with UACC-62 melanoma; -37.1% (active) with LOX IMVI melanoma; -6.73% (active) in the test with SK-MEL-28 melanoma; -48.1% (active) in the test with SK-MEL-2 melanoma; -38.8% (active) with EKVX NSCLC. The growth with UO-31 renal was -44.6% (active); with TK-10 renal, 6.18% (active); in the test on ACHN renal, 2.77% (active); in the test on CAKI-1 renal it was -60.4% (active); in the test with A498 renal, -25.2% (active); in the test with CCRF-CEM leukemia it was -5.12% (active). In addition, the growth with MOLT-4 leukemia is -39.9% (active).
As to `COc1ccc(S(=O)(=O)ON=C2C=C(C)C(=O)C(C)=C2)cc1`, the growth was 85.9% with HCT-15 colon; 93.3% with HT29 colon; 69.1% in the test on SNB-75 CNS; 113% in the test with SNB-19 CNS; 94.4% in the test with U251 CNS; 86% in the test with PC-3 prostate. For the same compound, the growth was 98.2% in the test with SK-MEL-5 melanoma; 91.2% in the test on UACC-62 melanoma; 62% in the test on LOX IMVI melanoma; 96.8% in the test with SK-MEL-28 melanoma; 82.5% in the test on SK-MEL-2 melanoma; 113% with SN12C renal. For the same compound, the growth with UO-31 renal was 80.4%; in the test with TK-10 renal it was 109%; with ACHN renal, 46%; in the test with CAKI-1 renal, 61.6%; in the test on A498 renal, 98.4%; with MOLT-4 leukemia, 42%.
Consider `COc1ccc(CSc2nc3cc(OC)c(OC)cc3c(=O)n2-c2ccc(Cl)cc2)cc1`, for which the growth was 98.6% with HCT-15 colon; 112% in the test with HT29 colon; 92.9% with SNB-75 CNS; 99.8% with SNB-19 CNS; 94.2% with U251 CNS; 82% in the test with PC-3 prostate. In addition, the growth in the test with SK-MEL-5 melanoma is 95.4%; with UACC-62 melanoma it was 99.4%; with LOX IMVI melanoma, 98%; in the test with SK-MEL-28 melanoma, 107%; in the test with SK-MEL-2 melanoma, 110%; in the test on SN12C renal, 98.6%. In addition, the growth in the test with UO-31 renal was 71.2%; in the test with TK-10 renal it was 116%; in the test on ACHN renal it was 97.1%; with CAKI-1 renal, 91.2%; in the test with A498 renal it was 88.7%; with CCRF-CEM leukemia, 88.6%. Moreover, in the test on MOLT-4 leukemia, the growth was 101%.
As for `O=S(=O)(Nc1ccccc1Cl)c1ccc(-c2cnc(C3CC3)o2)cc1`, the growth is 24.4% in the test on HCT-15 colon; 12.5% with HT29 colon; -13.4% (active) with SNB-75 CNS; 39.2% with SNB-19 CNS; 25% in the test on U251 CNS; 19.6% in the test with PC-3 prostate. For the same compound, the growth with SK-MEL-5 melanoma was 17.3%; in the test with UACC-62 melanoma, 40.2%; in the test on LOX IMVI melanoma, 44.5%; in the test on SK-MEL-28 melanoma, 59.3%; in the test on SK-MEL-2 melanoma, 39%; with SN12C renal, 48.3%. The growth was 49.8% in the test on UO-31 renal; 61.9% in the test on TK-10 renal; 49.8% with ACHN renal; 38.1% with CAKI-1 renal; 17.4% with CCRF-CEM leukemia; 40.9% with MOLT-4 leukemia.

(Values after PubChem BioAssay (NCI).)
